Data as given in ChEMBL document CHEMBL3988442, “University of Dundee, Small-Polar-MMV Screening Library” (2021).

Columns and labels:
[1] = biological target: T1, Aspartate--tRNA(Asp/Asn) ligase (Mycobacterium tuberculosis (strain ATCC 25618 / H37Rv)) (UniProt P9WFW3); test: Assay for Asp RNA synthetase-1 from Mycobacterium tuberculosis; type: functional; parameters: scale not given: direction of the effect not stated beside the values; details: 30 µM; also: in the data most compounds retested in dose-response had high values
T1 sequence (whole entry): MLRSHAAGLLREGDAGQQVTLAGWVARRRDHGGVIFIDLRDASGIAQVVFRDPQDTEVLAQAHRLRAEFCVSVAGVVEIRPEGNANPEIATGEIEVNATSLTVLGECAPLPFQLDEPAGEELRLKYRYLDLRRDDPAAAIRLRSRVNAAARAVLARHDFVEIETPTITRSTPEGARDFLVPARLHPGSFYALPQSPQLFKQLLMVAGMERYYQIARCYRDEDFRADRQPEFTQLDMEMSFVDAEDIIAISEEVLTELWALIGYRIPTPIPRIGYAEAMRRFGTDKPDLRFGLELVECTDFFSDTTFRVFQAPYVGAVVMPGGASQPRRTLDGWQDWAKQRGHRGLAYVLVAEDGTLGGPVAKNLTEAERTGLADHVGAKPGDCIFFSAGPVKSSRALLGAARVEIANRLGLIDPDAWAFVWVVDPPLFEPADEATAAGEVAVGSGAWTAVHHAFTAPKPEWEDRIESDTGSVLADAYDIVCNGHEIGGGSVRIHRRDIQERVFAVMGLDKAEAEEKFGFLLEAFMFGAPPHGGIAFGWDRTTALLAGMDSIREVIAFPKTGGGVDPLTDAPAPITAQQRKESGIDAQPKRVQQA

[2] = biological target: Shiga toxin 2 (Escherichia coli O157:H7) (UniProt P09385+P09386); test: E. coli 0.157:H7 Shiga Toxin SOP - stx2 screening assay; type: functional; parameters: scale not given: direction of the effect not stated beside the values; details: 30 µM

SMILES | Percent Effect [1] | Percent Effect [2]
O=C(CN1CCN(CC(O)C2CC2)CC1)NCc1ccc(F)cc1 (stereo unspecified) | -0.889% | -4.46%
COc1ccc2nnc(CCCC(=O)NCCC3=CCCCC3)n2n1 | 0.319% | -54.6%
O=C(NCCOc1ccc(Cl)cc1)N1CCS(=O)(=O)CC1 | -4.21% | 5.32%
O=S1(=O)CCCN1Cc1coc(-c2cccs2)n1 | -3.68% | 0.853%
COc1cnc(C2(O)CCN(C(=O)c3cccnc3)CC2)c(OC)n1 | 0.313% | 17.2%
CCn1cnnc1CNC(=O)c1ccc(Cl)cc1F | 1.24% | -53.7%
O=C(C(CNCc1ccncc1)c1ccccc1)N1CCOCC1 (stereo unspecified) | 11.7% | -69.6%
CC(C)CCn1[nH]c(CNc2ccccc2)nc1=O | 5.27% | -8.36%
COc1ccc(-n2ccc(C(=O)N3CCC(C(N)=O)C3)n2)cc1 (stereo unspecified) | 1.17% | 19.6%
CCc1[nH]ncc1C(=O)N1CCCN(Cc2cnn(C(C)C)c2)CC1 | 6.41% | 9.14%
Cc1ccc(S(=O)(=O)NC(=O)c2cccc(OCC(N)=O)c2)s1 | 2.86% | -20.2%
O=C(CCCNc1ncccn1)N1CCCC(n2cccn2)C1 (stereo unspecified) | 3.16% | 1.16%
CC(Cn1ccnc1)NC(=O)NCCc1ccc2c(c1)OCCO2 (stereo unspecified) | -0.516% | 2.84%
O=C(N[C@@H]1CN(Cc2cccs2)[C@@H]2CCCO[C@@H]21)C1CC1 | 4.13% | -24%
CCn1c(N)nc2cc(C(=O)NCc3ccccc3Cl)cnc21 | 6.55% | -1.88%
Cc1nn(C)c2c(NCCCn3cccn3)ncnc12 | -6.88% | -37.5%
O=C(c1ccc(O)cc1)N1CCN(C(=O)c2ccc3c(c2)COC3)CC1 | -1.8% | -20%
COc1ccccc1OCC(=O)NCC(O)(c1ccccc1)C1CC1 (stereo unspecified) | -1.26% | 6.19%
